Experimental data reported in PubChem BioAssay (NCI).
Compounds without any hit were thinned out: in the full panel of roughly 83,000, 20% have a hit.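 Testing used 96-well plates and a 48-hour single-concentration exposure. Example: -40 means 40% of the starting cells died.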 Calls of active or inactive are those of the source. The calls were made as follows: active = growth percent below 10; inactive = the rest.

Key:
Experiment in all cases: NCI-60 one-dose screen, 48 h (100 = growth as untreated, 0 = no growth, -100 = all killed)
Conditions in all cases: 10 µM unless noted
[1] = system: SR leukemia
[2] = system: RPMI-8226 leukemia
[3] = system: OVCAR-8 ovarian
[4] = system: OVCAR-5 ovarian
[5] = system: OVCAR-4 ovarian
[6] = system: IGROV1 ovarian
[7] = system: OVCAR-3 ovarian
[8] = system: HS 578T breast
[9] = system: NCI/ADR-RES ovarian
[10] = system: SK-OV-3 ovarian

Measured: growth

COc1ccc(-c2cc(-c3cccnc3)nc3sc(C(=O)Nc4ccccc4)c(N)c23)cc1OC
active: [2] 0.963%
inactive: [1] 52.3% | [3] 58.8% | [4] 86.8% | [5] 80.1% | [6] 68.9% | [7] 71.4% | [8] 28.4% | [9] 54.4%

CCSc1ncc(Br)c(Sc2nc(N)nc3nc[nH]c23)n1
inactive: [1] 19.4% | [2] 26.1% | [4] 72.3% | [5] 58.4% | [10] 18.5% | [6] 89.4% | [7] 75.2% | [8] 89.9% | [9] 33.4%

COc1ccc2[nH]c(=O)c(CNc3ccc(Nc4nccc(-c5ccc(Cl)cc5)n4)cc3)cc2c1
inactive: [1] 54% | [2] 77.6% | [4] 103% | [5] 99.9% | [10] 118% | [6] 89.1% | [7] 89.3% | [8] 101% | [9] 92.5%

COc1cc(/C(Cl)=C/C=C/C(=O)c2c(C)[n+]([O-])c3ccc(Cl)cc3[n+]2[O-])cc(OC)c1OC
inactive: [2] 19% | [4] 81.8% | [5] 34.1% | [10] 69.5% | [6] 37.2% | [7] 33.7% | [8] 17.4% | [9] 31.1%
active: [1] 2.04%

COc1cc(/C=C/c2cc(/C=C/c3ccc(O)c(OC)c3)n(C(=O)c3ccc(Cl)cc3)n2)ccc1O
inactive: [3] 29.1% | [4] 79.9% | [5] 36.5% | [6] 34% | [9] 21.9%
active: [1] 3.07% | [2] -16.1% | [7] 7.65%

CC(=O)Nc1ccc(C(=O)COc2ccc(/C=C3\CCc4ccccc4C3=O)cc2)cc1
inactive: [1] 84.4% | [2] 83.3% | [3] 98.8% | [4] 101% | [5] 104% | [10] 117% | [7] 111% | [9] 96.2%

O[N+]1=CC=CCC1=S.On1ccccc1=S.[Zn]
active: [1] -4.29% | [2] -32.6% | [4] -83.1% | [5] -95.6% | [10] -96.6% | [6] -81.2% | [7] -97.4% | [8] 7.55% | [9] -46.8%

CCN(Cc1cccc(S(=O)(=O)[O-])c1)c1ccc(C(=C2C=CC(=[N+](CC)Cc3cccc(S(=O)(=O)O)c3)C=C2)c2ccccc2S(=O)(=O)O)cc1
inactive: [1] 95.6% | [2] 100% | [4] 94.5% | [5] 93.4% | [10] 102% | [6] 110% | [7] 102% | [8] 106% | [9] 102%

COc1ccc(-c2cc(-c3cccnc3)nc(S(=O)(=O)CC(=O)Nc3ccc(C)cc3)c2C#N)cc1OC
inactive: [1] 77.4% | [2] 79.8% | [3] 91.6% | [4] 120% | [5] 90.3% | [6] 107% | [7] 95.4% | [8] 81.9% | [9] 86.8%

CNNc1ncnc2c1cnn2-c1ccc(S(N)(=O)=O)cc1
inactive: [1] 65.6% | [2] 94% | [4] 99.8% | [5] 106% | [10] 115% | [6] 104% | [7] 87.7% | [8] 104% | [9] 87%

Cn1cnc([N+](=O)[O-])c1Sc1nc(N)nc2nc[nH]c12
active: [2] -19.5% | [10] 2.59% | [6] -13.1%
inactive: [1] 10.5% | [4] 28.7% | [5] 42.8% | [7] 22.7% | [8] 65.6% | [9] 32.4%

Cn1ccnc1C(=O)/C=C/c1ccc(C(=O)Nc2nc3ccccc3[nH]2)cc1
active: [7] 7.54%
inactive: [1] 11.2% | [2] 10.7% | [4] 59.9% | [5] 36.7% | [10] 77.2% | [6] 36% | [8] 40.2% | [9] 24.6%

CCCCCCCCCCCCCCCCCC1=NC(C)(CO)CO1 (configuration not stated)
inactive: [1] 118% | [2] 86.7% | [3] 97.6% | [4] 90.5% | [10] 97.8% | [6] 101% | [7] 95.3% | [8] 92.5% | [9] 85.8%

N=C1c2nc3n(c2C(=O)c2nc4n(c21)CCCCC4)CCCCC3
inactive: [1] 91.8% | [2] 99.1% | [4] 123% | [5] 93.2% | [10] 107% | [6] 130% | [7] 111% | [8] 112% | [9] 110%

O=C(c1ccc(Cl)cc1)c1ccc(Cl)cc1
inactive: [1] 93.3% | [2] 115% | [4] 88.7% | [5] 92.4% | [10] 114% | [6] 124% | [7] 105% | [8] 130% | [9] 103%

CCc1nn2c(-c3ccc(Cl)cc3C)c(-c3cc(OC)c(OC)c(OC)c3)nc2s1
inactive: [1] 48.3% | [2] 63.8% | [4] 92.9% | [5] 54% | [10] 94.5% | [6] 73.1% | [7] 72.6% | [8] 48.5% | [9] 78.3%

C[C@H](C(=O)N[C@@H](Cc1ccc(-c2ccccc2)cc1)C(=O)NC1CC(C)(C)N(C)C(C)(C)C1)c1ccc(-c2ccccc2)c(F)c1
active: [1] -40.5% | [2] -41.6% | [4] -70.2% | [5] -50.7% | [10] -33.3% | [6] -26.4% | [7] -82.9% | [8] -35.1% | [9] -5.29%

OCCN1CCN(CCCN2c3ccccc3Sc3ccc(C(F)(F)F)cc32)CC1
inactive: [2] 18.8% | [5] 62.5% | [10] 73.8% | [6] 24.5% | [7] 53.4% | [8] 24.6% | [9] 46.8%
active: [1] -42.9%

NS(=O)(=O)c1ccc(-n2nc(-c3ccc(Br)cc3)ccc2=O)cc1
inactive: [1] 21.1% [100 µM] | [2] 85.7% [100 µM] | [4] 94.7% [100 µM] | [5] 89.4% [100 µM] | [10] 25% [100 µM] | [6] 50.2% [100 µM] | [7] 70.9% [100 µM] | [9] 57% [100 µM]

CC(C)=CCNc1ncnc2c1ncn2C1OC(COP(=O)(O)O)C(O)C1O (configuration not stated)
inactive: [2] 109% | [4] 74.5% | [5] 85.4% | [10] 12.9% | [6] 54.6% | [8] 63.8% | [9] 39.1%
active: [1] -15.2% | [7] 0.0655%

CCCCN=C(N)c1ccc(OCCSCCOc2ccc(C(N)=NCCCC)cc2)cc1
inactive: [1] 44.7% | [2] 26.2% | [4] 84.1% | [5] 50.8% | [10] 41% | [6] 55.1% | [7] 39.6% | [9] 90.9%

CCOC(=O)C(Br)=P(c1ccccc1)(c1ccccc1)c1ccccc1
inactive: [1] 90.2% | [3] 90.4% | [4] 106% | [5] 106% | [10] 102% | [7] 98% | [8] 119% | [9] 103%
active: [6] -30.7%

Cc1cc(C)cc(S(=O)(=O)n2ccc(-c3ccc4c(c3)CCC(C)(C)O4)n2)c1
inactive: [1] 76.5% | [2] 73.2% | [4] 116% | [5] 67.3% | [6] 105% | [7] 87.9% | [8] 92.7% | [9] 79%

CCOC(=O)CNC(=O)C1(NC(=O)CNC(=O)OCc2ccccc2)CCCC1
inactive: [1] 103% | [3] 107% | [4] 95.1% | [5] 106% | [10] 104% | [6] 117% | [7] 142% | [8] 125% | [9] 105%

CC1C(C)N(C(=O)CCl)c2ccccc2N1C(=O)CCl (configuration not stated)
active: [1] -29.6% | [3] -20.8% | [4] -77.5% | [5] -27.2% | [10] -20.4% | [6] -54.6% | [7] -91.1% | [8] -28.3% | [9] -7.93%

O=C(Nc1nc(-c2ccc(Cl)cc2)cs1)c1cc(-c2ccc(Br)cc2)nc2ccc(Cl)cc12
inactive: [1] 15.4% | [2] 16.1% | [4] 106% | [5] 47.3% | [10] 86.6% | [6] 30.8% | [7] 10% | [8] 49.4%
active: [9] 8.07%

O=C1N=C(N2CCOCC2)S/C1=C\c1cn(-c2ccccc2)nc1-c1ccccc1
inactive: [1] 71.5% | [3] 69.9% | [4] 109% | [5] 25.1% | [10] 83.3% | [6] 79.9% | [7] 58% | [8] 57.4% | [9] 60.2%
